# Measured values from PubChem BioAssay (NCATS).
# “And” between values parts separate entries of the source, which are not always exact repeats. Equal values may be shown once. Unmarked numbers belong to inactive results. Results filed as inconclusive are left out. Entries that show only a call come without a potency. The source made the active and inactive calls. Unless noted, calls come from the whole dose curve; as a rule, active = well fitted curve in the direction sought with a large enough effect; inconclusive = small, poorly fitted or top-dose-only effect, or another doubt; inactive = no such curve, though single readings can be large; an effect the other way counts as inactive or inconclusive.
# Tests used:
# C33A = assay: Primary qHTS to identify gynecologic anti-cancer compounds using libraries of approved drugs and bioactive compounds (AID 1345084); settings: Gynecologic cancer cell panel viability, ATPlite luminescence, 48 h; series mostly up to 57.5 µM; note: nearly all actives have a fitted effect of over 55% in size; note: potency is the fitted concentration of half-maximal effect
# Outline: (§1)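 Cells, 1,000 per well, plated 16 h, then exposed 48 h at 37 C to compounds. Viability by ATPlite luminescence after 15 min at room temperature.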
# CASKI = assay: as above; settings: Gynecologic cancer cell panel viability, ATPlite luminescence, 48 h; series mostly up to 57.5 µM
# Outline: as §1
# Es-2 = assay: as above; settings: Gynecologic cancer cell panel viability, ATPlite luminescence, 48 h; series mostly up to 57.5 µM
# Outline: as §1
# Hek293T = assay: as above; settings: Gynecologic cancer cell panel viability, ATPlite luminescence, 48 h, control line for the selectivity index; series mostly up to 57.5 µM
# Outline: as §1
# JEG-3 = assay: as above; settings: Gynecologic cancer cell panel viability, ATPlite luminescence, 48 h; series mostly up to 57.5 µM
# Outline: as §1
# OV90 = assay: as above; settings: Gynecologic cancer cell panel viability, ATPlite luminescence, 48 h; series mostly up to 57.5 µM
# Outline: as §1
# PA-1 = assay: as above; settings: Gynecologic cancer cell panel viability, ATPlite luminescence, 48 h; series mostly up to 57.5 µM
# Outline: as §1
# SKOV3 = assay: as above; settings: Gynecologic cancer cell panel viability, ATPlite luminescence, 48 h; series mostly up to 57.5 µM
# Outline: as §1
# Tov-21-G = assay: as above; settings: Gynecologic cancer cell panel viability, ATPlite luminescence, 48 h; series mostly up to 57.5 µM
# Outline: as §1
# Tov112D = assay: as above; settings: Gynecologic cancer cell panel viability, ATPlite luminescence, 48 h; series mostly up to 57.5 µM
# Outline: as §1
# [1] = Drug repurposing screens with cells derived from glioblastoma tumor samples (AID 1345199); settings: GBM patient neurospheres viability, ATP luminescence, 48 h; note: nearly all actives have a fitted effect of over 40% in size; note: potency is the fitted concentration of half-maximal effect
# Outline: (§2)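 Primary testing used CD133+ neurospheres from four GBM patients, seven concentrations, 48 h exposure and ATP-based viability; confirmation added three slower-growing patient lines.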
# HeLa = assay: Primary qHTS to identify gynecologic anti-cancer compounds using libraries of approved drugs and bioactive compounds (AID 1345084); settings: Gynecologic cancer cell panel viability, ATPlite luminescence, 48 h; series mostly up to 57.5 µM; note: nearly all actives have a fitted effect of over 55% in size; note: potency is the fitted concentration of half-maximal effect
# Outline: as §1
# astro = assay: Drug repurposing screens with cells derived from glioblastoma tumor samples (AID 1345199); settings: viability, ATP luminescence, 48 h; series mostly up to 45.9 µM; note: nearly all actives have a fitted effect of over 40% in size; note: potency is the fitted concentration of half-maximal effect
# Outline: as §2
# [2] = target: Nuclear receptor subfamily 1 group I member 2 (Rattus norvegicus) (UniProt Q9R1A7); assay: qHTS assay for small molecule activators of the rat pregnane X receptor (rPXR) signaling pathway (AID 651751; call rule not given here); settings: rPXR reporter cells, luciferase (One-Glo), 24 h
# Sequence of Nuclear receptor subfamily 1 group I member 2 (Rattus norvegicus) (Q9R1A7 whole entry, looked up): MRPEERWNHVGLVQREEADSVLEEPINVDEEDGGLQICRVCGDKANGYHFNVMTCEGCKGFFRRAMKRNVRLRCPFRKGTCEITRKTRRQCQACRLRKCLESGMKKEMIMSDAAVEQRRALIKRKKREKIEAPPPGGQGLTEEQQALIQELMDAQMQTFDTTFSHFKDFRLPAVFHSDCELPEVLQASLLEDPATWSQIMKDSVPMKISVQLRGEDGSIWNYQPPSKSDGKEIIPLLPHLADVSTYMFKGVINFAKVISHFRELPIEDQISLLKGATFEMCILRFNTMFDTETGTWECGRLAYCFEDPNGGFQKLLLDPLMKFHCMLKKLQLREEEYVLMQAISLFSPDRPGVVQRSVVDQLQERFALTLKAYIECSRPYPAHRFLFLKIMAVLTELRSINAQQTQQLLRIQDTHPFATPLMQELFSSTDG
# [3] = qHTS assay for small molecule activators of the human pregnane X receptor (PXR) signaling pathway (AID 720659; call rule not given here)
# UISO = assay: qHTS assay to identify novel small-molecules to repurpose for Merkel cell carcinoma treatment (AID 1296009); settings: MCC and control cell lines, CellTiter-Glo viability, 72 h; series mostly up to 46 µM; note: nearly all actives have a fitted effect of over 60% in size
# Outline: (§3)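 Luminescence from CellTiter-Glo, read 10 min after addition at room temperature, reported viability following a 72 hr, 37 degree celsius treatment with NPC or MIPE compounds in titration; values normalized to plate controls.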
# WaGa = assay: as above; settings: MCC and control cell lines, CellTiter-Glo viability, 72 h; series mostly up to 46 µM
# Outline: as §3
# [4] = at 45.9 µM (top of the series), tumour line B
# [5] = at 46.1 µM (top of the series), tumour line C
# [6] = at 45.9 µM (top of the series), tumour line D
# [7] = at 20 µM (top of the series), tumour line C
# [8] = at 21.2 µM (top of the series), tumour line B
# [9] = at 21.2 µM (top of the series), tumour line D
smiles,measurement,setting,value
C[C@]12CC[C@@H]3c4ccc(OC(=O)c5ccccc5)cc4CC[C@H]3[C@@H]1CC[C@@H]2O,Potency,C33A,inactive
same,Potency,CASKI,inactive
same,Potency,Es-2,inactive
same,Potency,Hek293T,inactive
same,Potency,JEG-3,inactive
same,Potency,OV90,inactive
same,Potency,PA-1,inactive
same,outcome,SKOV3,inactive
same,Potency,Tov-21-G,inactive
same,outcome,Tov112D,inactive
same,"activity, negative = cell killing",[1]; [4],-25.4%
same,"activity, negative = cell killing",[1]; [5],-17.8%
same,Potency,[1]; tumour line A,11.2 µM (active)
O=C(Nc1ccc(O)cc1)c1ccccc1O,"activity, negative = cell killing",[1]; [5],-27.7%
Cn1c(=O)c2c(ncn2CCOC(=O)C(C)(C)Oc2ccc(Cl)cc2)n(C)c1=O,"activity, negative = cell killing",[1]; [4],-17%
same,"activity, negative = cell killing",[1]; [5],-18.4%
N[C@@H](Cc1cc(I)c(Oc2ccc(O)c(I)c2)c(I)c1)C(=O)O,Potency,C33A,inactive
same,Potency,CASKI,inactive
same,Potency,Es-2,inactive
same,Potency,HeLa,inactive
same,Potency,Hek293T,inactive
same,Potency,JEG-3,inactive
same,Potency,OV90,inactive
same,Potency,PA-1,inactive
same,outcome,SKOV3,inactive
same,Potency,Tov-21-G,inactive
same,outcome,Tov112D,inactive
same,"activity, negative = cell killing",[1]; [4],0.914%
same,"activity, negative = cell killing",[1]; [5],-18.1%
same,Potency,[1]; tumour line A,11.2 µM (active)
same,Potency,astro,inactive
same,max response,[2],-4.55%
same,outcome,[3],inactive
C=C1CC[C@H](O)CC1=C/C=C1\CCC[C@]2(C)[C@@H]([C@H](C)/C=C/[C@H](C)C(C)C)CC[C@@H]12,Potency,C33A,inactive
same,Potency,CASKI,inactive
same,Potency,Es-2,inactive
same,Potency,HeLa,inactive
same,Potency,Hek293T,inactive
same,Potency,JEG-3,inactive
same,Potency,OV90,inactive
same,Potency,PA-1,inactive
same,outcome,SKOV3,inactive
same,Potency,Tov-21-G,inactive
same,outcome,Tov112D,inactive
same,"activity, negative = cell killing",[1]; [5],6.83%
same,Potency,[1]; tumour line A,10 µM (active)
CCCCCCCCCCCC(=O)N(CCO)CCO,"activity, negative = cell killing",[1]; [4],-26.4%
CC(C)(C)c1ccc(CN2CCN(C(c3ccccc3)c3ccc(Cl)cc3)CC2)cc1 (stereo not drawn),Potency,C33A,inactive
same,Potency,CASKI,inactive
same,Potency,Es-2,inactive
same,Potency,HeLa,inactive
same,Potency,Hek293T,inactive
same,Potency,JEG-3,inactive
same,Potency,OV90,inactive
same,Potency,PA-1,inactive
same,outcome,SKOV3,inactive
same,Potency,Tov-21-G,inactive
same,outcome,Tov112D,inactive
same,Potency,astro,35.5 µM (active)
Cc1c(Cl)cccc1Nc1ncccc1C(=O)O,"activity, negative = cell killing",[1]; [4],-16.8%
same,"activity, negative = cell killing",[1]; [6],-17%
Nc1nc(NC2CC2)c2ncn([C@@H]3C=C[C@@H](CO)C3)c2n1,"activity, negative = cell killing",[1]; [5],-22.1%
same,Potency,[1]; tumour line A,35.5 µM (active)
C=C1[C@H](CO)[C@@H](O)C[C@@H]1n1cnc2c(=O)[nH]c(N)nc21,Potency,C33A,inactive
same,Potency,CASKI,inactive
same,Potency,Es-2,inactive
same,Potency,HeLa,inactive
same,Potency,Hek293T,inactive
same,Potency,JEG-3,inactive
same,Potency,OV90,inactive
same,Potency,PA-1,inactive
same,outcome,SKOV3,inactive
same,Potency,Tov-21-G,inactive
same,outcome,Tov112D,inactive
same,"activity, negative = cell killing",[1]; [4],-13.2%
same,"activity, negative = cell killing",[1]; [5],-24%
same,Potency,astro,inactive
O=C(O)CCC(=O)c1ccc(-c2ccccc2)cc1,outcome,UISO,inactive
same,outcome,WaGa,inactive
same,Potency,C33A,inactive
same,Potency,CASKI,inactive
same,Potency,Es-2,inactive
same,Potency,HeLa,inactive
same,Potency,Hek293T,inactive
same,Potency,JEG-3,inactive
same,Potency,OV90,inactive
same,Potency,PA-1,inactive
same,outcome,SKOV3,inactive
same,Potency,Tov-21-G,inactive
same,outcome,Tov112D,inactive
same,"activity, negative = cell killing",[1]; [7],-5.86%
same,"activity, negative = cell killing",[1]; [8],-10%
same,"activity, negative = cell killing",[1]; [9],-17.7%
same,Potency,astro,inactive
CCN(CC)CCOCCOC(=O)C(CC)(CC)c1ccccc1,Potency,C33A,inactive
same,Potency,CASKI,inactive
same,Potency,Es-2,inactive
same,Potency,HeLa,inactive
same,Potency,Hek293T,inactive
same,Potency,JEG-3,inactive
same,Potency,PA-1,inactive
same,outcome,SKOV3,inactive
same,Potency,Tov-21-G,inactive
same,outcome,Tov112D,inactive
same,"activity, negative = cell killing",[1]; [5],-23.4%
same,Potency,[1]; tumour line A,1.41 µM (active)
same,Potency,[1]; tumour line B,14.1 µM (active)
same,Potency,[1]; tumour line D,8.91 µM (active)
COc1ccc2nc(NC(=O)Nc3ccccc3)sc2c1,outcome,UISO,inactive
same,Potency,CASKI,12.6 µM (active)
same,Potency,Es-2,8.91 µM (active)
same,Potency,Hek293T,14.1 µM (active)
same,Potency,JEG-3,20 µM (active)
same,Potency,OV90,22.4 µM (active)
same,Potency,PA-1,25.1 µM (active)
same,Potency,astro,7.94 µM (active)
O=C(O)Cc1cc(I)c(Oc2ccc(O)c(I)c2)c(I)c1,Potency,C33A,inactive
same,Potency,CASKI,inactive
same,Potency,Es-2,inactive
same,Potency,HeLa,inactive
same,Potency,Hek293T,inactive
same,Potency,JEG-3,inactive
same,Potency,OV90,inactive
same,Potency,PA-1,inactive
same,outcome,SKOV3,inactive
same,Potency,Tov-21-G,inactive
same,outcome,Tov112D,inactive
same,"activity, negative = cell killing",[1]; [7],-19.1%
same,"activity, negative = cell killing",[1]; [8],6.94%
same,"activity, negative = cell killing",[1]; [9],9.76%
same,"activity, negative = cell killing","[1]; at 21.3 µM (top of the series), tumour line A",-9.11%
O=C1c2ccccc2C(=O)c2c1ccc(O)c2O,outcome,UISO,inactive
same,Potency,C33A,inactive
same,Potency,CASKI,inactive
same,Potency,Es-2,inactive
same,Potency,HeLa,inactive
same,Potency,Hek293T,inactive
same,Potency,JEG-3,inactive
same,Potency,OV90,inactive
same,Potency,PA-1,inactive
same,Potency,Tov-21-G,inactive
same,outcome,Tov112D,inactive
same,"activity, negative = cell killing",[1]; [4],-22.8%
same,"activity, negative = cell killing",[1]; [5],-2.45%
same,Potency,astro,inactive
CC1=C[C@H](O)CC(C)(C)[C@H]1/C=C/C(C)=C/C=C/C(C)=C/C=C/C=C(C)/C=C/C=C(C)/C=C/C1=C(C)C[C@@H](O)CC1(C)C,"activity, negative = cell killing",[1]; [4],-18.9%
same,"activity, negative = cell killing",[1]; [6],-21.1%
same,"activity, negative = cell killing",[1]; [5],-27.4%
Nc1ccc(N=Nc2ccccc2)c(N)n1,outcome,UISO,inactive
same,outcome,WaGa,inactive
same,Potency,C33A,inactive
same,Potency,CASKI,inactive
same,Potency,Es-2,inactive
same,Potency,Hek293T,inactive
same,Potency,JEG-3,inactive
same,outcome,SKOV3,inactive
same,Potency,Tov-21-G,inactive
same,outcome,Tov112D,inactive
Oc1ccc(/C=C/c2cc(O)cc(O)c2)cc1,outcome,UISO,inactive
same,Potency,Es-2,25.1 µM (active)
same,Potency,Tov-21-G,22.4 µM (active)
same,Potency,astro,4.47 µM (active)
same,max response,[2],-2.85% and -10.8%
